Reference: PubChem BioAssay (NCATS)
Inconclusive results are not listed. Activity calls are given as the source filed them. Unless noted, the call rests on the fitted dose curve; in most records, active means well fitted inhibition curve with a large enough effect; inconclusive means small, poorly fitted or top-dose-only effect; inactive means flat fitted curve, though single readings scatter.

What was measured:
[1] = qHTS drug screen for cell cycle checkpoint inhibitors in PARPi-resistant BRCA-mutant ovarian cancer cell lines. (AID 1963452; calls by dose curve); conditions: PEO1/OlaR viability, CellTiter-Glo luminescence, 96 h, stronger effect = lower value
How it was run: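 PEO1, PEO4 and PEO1/OlaR ovarian cancer cells, 600 per well, exposed 96 h at 37C to a dilution series. Viability read by CellTiter-Glo luminescence, normalized to DMSO and empty wells; activity summarized as Z-AUC.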

[2] = qHTS profiling for inhibitors of Plasmodium falciparum proliferation (AID 504749); further: potency means the concentration at half of the fitted maximal effect;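 on activity, negative = inhibition: 0% = DMSO vehicle and full inhibition = artemisinin control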; on all read-outs here: nearly all actives have a fitted effect of over 60% in size; conditions: P. falciparum in erythrocytes, SYBR Green DNA, 72 h; for activity, negative = inhibition: at 28.7 µM (top of the series)
How it was run: (§1)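 P. falciparum-infected erythrocytes (0.3% parasitemia, 2.5% hematocrit) incubated with compound 72 h at 37 C, 5% CO2. Parasite DNA detected by SYBR Green after lysis, overnight at room temperature; normalised to 0.29 uM artemisinin and DMSO.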

[3] = tested on: 3D7; assay: as above; conditions: P. falciparum in erythrocytes, SYBR Green DNA, 72 h; series mostly up to 28.7 µM
How it was run: as §1

[4] = tested on: 7G8; assay: as above; conditions: P. falciparum in erythrocytes, SYBR Green DNA, 72 h; series mostly up to 28.7 µM
How it was run: as §1

[5] = tested on: AA1029; assay: as above; conditions: P. falciparum in erythrocytes, SYBR Green DNA, 72 h; series mostly up to 28.7 µM
How it was run: as §1

[6] = tested on: AS120; assay: as above; conditions: P. falciparum in erythrocytes, SYBR Green DNA, 72 h; series mostly up to 28.7 µM
How it was run: as §1

[7] = tested on: ATS189; assay: as above; conditions: P. falciparum in erythrocytes, SYBR Green DNA, 72 h; series mostly up to 28.7 µM
How it was run: as §1

[8] = qHTS for identification of novel therapeutic agents for treatment of microphthalmiaassociated transcription factor (MiT) renal cell carcinoma (RCC) (AID 1963991); conditions: CellTiter-Glo, 48 h, stronger effect = lower value;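 further: curves scaled with 100% = DMSO viability and 0% = empty wells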
How it was run: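 UOK109/UOK124/UOK145 (TFE3 fusions, three partners); 500 cells/well; MIPE v4.0, 1912 cpds, 11 conc.; 48 h, 37 C; CellTiter-Glo, 15 min RT; lum. Norm.: DMSO 100%, empty 0%.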

[9] = measured here: PEO1 parental Z-AUC
[10] = TFE3-RCC UOK109 viability, measured here: UOK109 Z-AUC
[11] = TFE3-RCC viability, measured here: UOK124 Z-AUC
[12] = TFE3-RCC viability, measured here: UOK145 Z-AUC

Row | Compound | Z-AUC [1] | Z-AUC [1, 9] | Z-AUC ([1]; measured here: PEO4 Z-AUC) | activity, negative = inhibition ([2]; parasite line A) | activity, negative = inhibition ([2]; parasite line B) | Potency [3] | Potency [4] | Potency [5] | Potency [6] | Potency [7] | z-score [8, 10] | z-score [8, 11] | z-score [8, 12] | Potency ([2]; parasite line B)
1 | O=C(NC(Cc1cc(=O)[nH]c2ccccc12)C(=O)O)c1ccc(Cl)cc1 (centres undefined) | -0.00865 (inactive) | 0.872 | 1.04 | 1.94% (inactive) | -14.9% (inactive) | inactive | inactive | inactive | inactive | inactive |  |  |  | 
2 | CCN(CC)CCOc1ccc(Cc2ccccc2)cc1 | 1.12 (inactive) | 0.729 | 0.289 | 8.39% (inactive) | 6.88% (inactive) | inactive | 12.6 µM (active) | inactive | inactive | inactive |  |  |  | 
3 | Cc1c(OCC(F)(F)F)ccnc1CS(=O)c1nc2ccccc2[nH]1 (centres undefined) | 1.49 (inactive) | 0.689 | 0.798 | -19.3% (inactive) | -5.11% (inactive) | inactive |  | inactive | inactive | inactive | 0.51 | 0.775 | 0.275 | 
4 | N=C(N)c1ccc2cc(OC(=O)c3ccc(N=C(N)N)cc3)ccc2c1 | 0.0758 (inactive) | 0.542 | 0.795 |  |  |  | 11.2 µM (active) |  |  |  | 0.107 | -0.0134 | 0.0541 | 
5 | CCCc1cc(=O)[nH]c(=S)[nH]1 | -0.283 (inactive) | -0.244 | 0.119 | 3.45% (inactive) | 5.92% (inactive) | inactive | inactive | inactive | inactive | inactive |  |  |  | 
6 | CC(C)[C@H](N)C(=O)OCCOCn1cnc2c(=O)[nH]c(N)nc21 | 1.05 (inactive) | 0.583 | 0.722 | -1.13% (inactive) | 7.31% (inactive) | inactive |  | inactive | inactive | inactive | 0.0968 | 0.361 | 0.522 | 
7 | Cc1ccc(C)c(OCCCC(C)(C)C(=O)O)c1 | 1.52 (inactive) | 1.37 | 1.5 | 19.7% (inactive) | 9.1% (inactive) | inactive | inactive | inactive | inactive | inactive |  |  |  | 
8 | CNC[C@H](O)c1ccc(O)c(O)c1 | 0.904 (inactive) | 1.34 | 1.03 | -8.23% (inactive) | 3.15% (inactive) |  | inactive | inactive | inactive | inactive |  |  |  | 
9 | O=C1c2ccccc2-c2n[nH]c3cccc1c23 | 0.0207 (inactive) | -0.118 | 0.208 | -18.5% (inactive) | -1.75% (inactive) | inactive |  | inactive | inactive | inactive |  |  |  | 
10 | COCCCOc1ccnc(CS(=O)c2nc3ccccc3[nH]2)c1C (centres undefined) | -0.249 (inactive) | -0.578 | -0.176 | -29% (inactive) | -20.3% (inactive) | inactive |  | inactive | inactive | inactive | 0.673 | 0.741 | 0.739 | 
11 | COc1ccc(C2(C#N)CCC(C(=O)O)CC2)cc1OC1CCCC1 (centres undefined) | 0.982 (inactive) | 1.47 | 0.858 | 10.1% (inactive) | -9.11% (inactive) | inactive | inactive | inactive | inactive | inactive |  |  |  | 
12 | CCC(C)(Oc1ccc(C2(c3ccc(OC(C)(CC)C(=O)O)cc3)CCCCC2)cc1)C(=O)O (centres undefined) | 0.486 (inactive) | 0.92 | 0.795 | 2.31% (inactive) | -9.49% (inactive) | inactive | inactive | inactive | inactive | inactive |  |  |  | 
13 | Nc1nc(Cl)nc2c1ncn2[C@H]1C[C@H](O)[C@@H](CO)O1 | -0.756 (inactive) | -0.859 | -0.649 | -3.94% (inactive) | 14.5% (inactive) | inactive | inactive | inactive | inactive | inactive |  |  |  | 
14 | CC1(C)NC(=O)N(c2ccc([N+](=O)[O-])c(C(F)(F)F)c2)C1=O | 1.11 (inactive) | 0.722 | 0.784 | -1.6% (inactive) | 7.49% (inactive) | inactive | inactive | inactive | inactive | inactive |  |  |  | 
15 | Cc1cc(C2CCCCC2)n(O)c(=O)c1 | 0.662 (inactive) | 0.159 | -0.0703 |  |  |  | 3.16 µM (active) |  | 3.55 µM (active) |  |  |  |  | 3.55 µM (active)
16 | Cc1c(C(=O)NN2CCCCC2)nn(-c2ccc(Cl)cc2Cl)c1-c1ccc(Cl)cc1 | -1.52 (inactive) | -0.747 | -0.695 |  |  |  | 12.6 µM (active) |  | 12.6 µM (active) |  |  |  |  | 11.2 µM (active)
17 | Cc1nc(Nc2ncc(C(=O)Nc3c(C)cccc3Cl)s2)cc(N2CCN(CCO)CC2)n1 | -3.38 (inactive) | -2.38 | -0.444 |  | -17.2% (inactive) |  | 5.62 µM (active) |  | 12.6 µM (active) |  |  |  |  | 
